# Source: PubChem BioAssay
# The list is not random: actives were taken first. Their share in the collection is about 21%.
# DRD3 agonist: activates the human D3 dopamine receptor. P35462. D3R DiscoveRx beta-arrestin cells, luminescence, 90 min. max activation, %. 410,000 tested, 0.58% active. AID 652048; in the data active = max activation above about 30%; also: 0% is about no effect
# Target sequence (P35462 whole entry, looked up): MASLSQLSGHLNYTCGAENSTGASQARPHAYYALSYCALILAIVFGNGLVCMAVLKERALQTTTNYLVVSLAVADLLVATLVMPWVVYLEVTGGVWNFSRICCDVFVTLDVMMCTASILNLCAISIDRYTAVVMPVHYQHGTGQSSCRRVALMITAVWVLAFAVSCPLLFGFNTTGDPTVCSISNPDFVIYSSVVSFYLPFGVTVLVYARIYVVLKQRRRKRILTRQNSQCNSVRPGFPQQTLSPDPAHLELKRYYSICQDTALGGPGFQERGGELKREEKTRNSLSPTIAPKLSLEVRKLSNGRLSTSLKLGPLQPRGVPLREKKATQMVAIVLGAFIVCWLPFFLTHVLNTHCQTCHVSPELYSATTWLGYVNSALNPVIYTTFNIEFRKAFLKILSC
#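 Cells at 1500/well, incubated overnight, then treated with pinned compounds (dopamine as control) for 90 min at 37 degrees C. DiscoveRx reagent added for 30 - 60 minutes at room temperature; luminescence read.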
# TDP1 cell noCPT: qHTS for Inhibitors of human tyrosyl-DNA phosphodiesterase 1 (TDP1): qHTS in cells in absence of CPT; Potency, µM (titrated, usually from 46.2 µM), for inactives: at the top dose activity change, negative = growth inhibition, actives largely listed as inhibitors; DT40 Tdp1-/- hTDP1 cells, no CPT, ATP luminescence, 48 h; 420,000 tested, 15% active; AID 686978, 2013; also: potency is read from the fitted curve at half-maximal effect; % is scaled to controls: 0 for no effect and ±100 for the full control effect; nearly all actives have a fitted effect of over 55% in size
#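 Growth of hTDP1-complemented DT40 Tdp1-knockout cells is measured by ATP luminescence after at least 48 hr compound exposure at 37 °C, with DMSO substituting for the 20 nM CPT used in the parallel screen.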
# ClpP mod: qHTS Assay for Activators of ClpP | ATP-dependent Clp protease proteolytic subunit (Bacillus subtilis (strain 168)), P80244 | purified B. subtilis ClpP, FRET peptide cleavage, 20 min | Potency, µM (top dose mostly 57.5 µM), inactives show top-dose activity change, negative = active | 340,000 tested, 1.9% active | AID 651965, 2013; active = well fitted falling curve with a large enough effect; inconclusive = small, poorly fitted or top-dose-only effect; inactive = no such curve, though single readings can be large or run the other way; also: potency is read from the fitted curve at half-maximal effect; the source files actives as falling curves though it sought activators and does not explain the sign; nearly all actives have a fitted effect of over 65% in size
# Target sequence (P80244 whole entry, looked up): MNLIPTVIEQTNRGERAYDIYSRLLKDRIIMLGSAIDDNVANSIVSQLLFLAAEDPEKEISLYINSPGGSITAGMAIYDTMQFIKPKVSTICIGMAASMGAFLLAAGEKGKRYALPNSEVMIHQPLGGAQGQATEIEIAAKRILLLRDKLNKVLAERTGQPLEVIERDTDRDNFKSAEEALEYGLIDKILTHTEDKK
#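 ClpP 10 microg/mL final, pH 8 Tris/KCl buffer with BSA, glycerol, Tween-20; compound pinned in; FRET-FV substrate; RT 20 min; Ex320/Em430; ΔFRET vs ADEP 5.8 microM, DMSO, no enzyme.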
# DRD3 antagonist: D3 dopamine receptor (human) antagonism; P35462; D3R cells, DiscoveRx beta-arrestin luminescence, antagonist mode; active compounds read low; 360,000 tested, 2.5% active; max response, negative = inhibition, %; in the data active = max response below about -50%; inconclusive = no clear call, values can overlap the other calls; also: % is scaled to controls: 0 for no effect and ±100 for the full control effect
#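 Cells plated overnight at 1500 cells/well, then exposed to library compounds with dopamine controls for 90 minutes at 37 degrees C. DiscoveRx reagent added for 30–60 minutes at room temperature; luminescence read, quantitative HTS format.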
# IL-1B inflam inh: inhibitors of inflammasome signaling (IL-1 beta secretion); THP-1 LPS/ATP IL-1B secretion, AlphaLISA, 16 h; active compounds read low; activity change, % at 57.5 µM; 360,000 tested, 4.7% active; AID 743279; in the data active = activity change below about -50%; inconclusive = mostly about -30% to -49%; also: % is scaled to controls: 0 for no effect and ±100 for the full control effect
#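 THP-1 cells pretreated 1 hr with compounds (up to 57.5 uM final), then stimulated with LPS (250 ng/mL final) plus ATP (1.25 mM final); secreted IL-1B measured by AlphaLISA after 16 hr, decreased signal indicating inhibition.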
# TDP1 cell CPT: DT40-hTDP1 cell growth loss with CPT; chicken DT40 Tdp1-/-;hTDP1 cells + 20 nM CPT, ATP luminescence, 48 h; 420,000 tested, 12% active; Potency, µM (series often up to 46.2 µM), for inactives: at the highest dose activity change, negative = growth inhibition, actives largely listed as inhibitors; also: potency is read from the fitted curve at half-maximal effect; % is scaled to controls: 0 for no effect and ±100 for the full control effect; nearly all actives have a fitted effect of over 55% in size
#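 Chicken DT40 Tdp1-/- cells complemented with human TDP1, 400 cells/well, exposed to compounds plus 20 nM camptothecin for at least 48 h at 37 C; viability read as ATP content by CellTiter-Glo luminescence.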
# * hit, by the source's call; ? = inconclusive; / = no result shown; [ ] = another dose, or the depositor's remark. Unless noted, calls follow the shape of the dose curve; as a rule, active = well fitted inhibition curve with a large enough effect; inconclusive = small, poorly fitted or top-dose-only effect; inactive = flat fitted curve, though single readings scatter.
SMILES,DRD3 agonist,TDP1 cell noCPT,ClpP mod,DRD3 antagonist,IL-1B inflam inh,TDP1 cell CPT
O=C(NC1CC1)c1ccc(Cn2c(SCc3cccc(F)c3)nc3cccnc32)cc1,-7,8.2µM*,5%,/,/,?
CCN(CC)CCCNC(=O)c1cc2c(=O)n(C)c3ccccc3c2n1C,-9,?,4%,-15,-87*,?
Cc1cc(C)cc(C(=O)N(c2ccccn2)C(C)c2ccco2)c1 (configuration not stated),8,15µM*,-1%,-25,12,?
CC(NC(=O)c1c(O)c2ccccc2n(C)c1=O)c1ccccc1 (configuration not stated),-17,18µM*,/,0,28,23µM*
CCCSCCCNC(=O)CN1C(=O)COc2ccc(S(=O)(=O)N3CCCCCC3)cc21,-5,?,-2%,/,/,?
CCCCCCN1C[C@@H](n2cc(COC(=O)c3ccccc3)nn2)[C@H](O)C[C@@H]1c1ccccc1,2,?,0%,-10,25,?
COc1ccc(C(C)(O)c2nc(-c3cccc(C#N)c3)cs2)cc1 (configuration not stated),7,21µM*,-1%,32,9,13µM*
CCN(CC)CCCNc1oc(-c2ccc(OC)cc2)nc1C#N,-6,?,-1%,/,/,?
Cc1cc(C)c(C)c(OCCN2CC(C)OC(C)C2)c1 (configuration not stated),-25,-19%,2%,?,35,-16%
O=c1cc(CSc2ccc(Cl)cc2)nc(-c2ccccn2)[nH]1,-13,4.1µM*,0%,-53*,-9,4.1µM*
CC1CCC(=O)N(CCOc2ccccc2)CC1 (configuration not stated),4,-11%,0%,41,-1,?
CC1CN(CC(=O)NCCC2COc3ccccc3O2)Cc2cc(Cl)ccc2O1 (configuration not stated),/,-23%,/,/,/,6%[9.04 µM]
O=[N+]([O-])c1cccc(N(CC(O)CN2CCCC2)S(=O)(=O)c2ccccc2)c1 (configuration not stated),-12,8%,0%,-3,-14,-8%
COCCNC(=S)N(CCO)Cc1cc2cc3c(cc2[nH]c1=O)OCCO3,1,-5%,4%,4,0,-3%
O=C(CCc1ccccc1)N=C1SC2CS(=O)(=O)CC2N1c1cccc(F)c1 (configuration not stated),-3,8%,0%,-1,-22,-3%
c1ccc(C[C@H]2CN=C(Nc3ccccc3)N2CC2CCCCC2)cc1,-14,?,-3%,2,?,16µM*
COc1ccc(NC(=O)c2cccc(N3C(=O)C4C5C=CC(C5)C4C3=O)c2)cc1Cl (configuration not stated),3,16µM*,/,11,33,23µM*
CCOC(=O)NC(C(Cl)(Cl)Cl)S(=O)(=O)c1ccccc1 (configuration not stated),-3,?,?,-17,-87*,?
O=C(c1ccc(CS(=O)(=O)c2ccc(Br)cc2)o1)N1CCN(c2ccccn2)CC1,-7,?,-8%,0,-12,-25%
CCN1C(=O)C2(c3ccccc31)c1c(oc3ccc(F)cc3c1=O)C(=O)N2CCCOC (configuration not stated),-8,-8%,-2%,/,/,?
O=C(NCC12CC3CC(CC(C3)C1)C2)c1cc2nc(-c3ccc(Cl)cc3)cc(C(F)(F)F)n2n1,2,/,-3%,/,/,/
Nc1ccccc1C#CC(=O)c1ccccc1,-2,?,-1%,?,-102*,1.3µM*
Fc1ccc(-c2cc(C(F)(F)F)nc(N3CCCCC3)n2)cc1,-8,5%,?,-12,44,-44%
CCCCN(CCCC)CCNC(=O)c1cn(CC)c2ccc(S(=O)(=O)N(C)C3CCCCC3)cc2c1=O,-7,6.5µM*,1%,?,-17,4.6µM*
CN(C)CCOC(=O)C12CC3(C)CC(C)(CC(C)(C3)C1)C2,-23,-5%,1%,-84*,?,-17%
SMILES,DRD3 agonist,TDP1 cell noCPT,ClpP mod,DRD3 antagonist,IL-1B inflam inh,TDP1 cell CPT
CCOc1cc2[nH]c(=S)n(CCN3CCCCC3CC)c(=O)c2cc1OCC (configuration not stated),-2,16µM*,0%,0,-24,?
CCc1c(C)sc2c1CCN(Cc1ccc(F)cc1)C2c1ccccc1 (configuration not stated),5,4.6µM*,-14%,/,/,?
CCc1nc2sc3c(N4CCC(C)CC4)ncnc3c2c2c1CCCC2,-18,6%,-2%,/,/,5%
Cc1ccc(NC(=O)CSc2ccccc2)cc1S(=O)(=O)N1CCCCC1,-10,?,-2%,-20,-26,15µM*
Cc1ccc(OCc2nc(-c3ccc(C(=O)N4CCN(c5ccc(Cl)cc5)CC4)cc3)oc2C)cc1,3,?,-4%,/,/,?
Cc1ccc(S(=O)(=O)N2CCN(C(=O)COC(=O)c3cncc(Br)c3)CC2)c(C)c1,2,-19%,1%,-13,1,-2%
COc1ccc(C(=O)N/N=C/c2ccccc2OC(=O)c2ccccc2)cc1,-10,0.52µM*,/,-23,117,0.58µM*
COc1ccc(Cl)cc1NS(=O)(=O)c1cccc(C(=O)NC2CCN(Cc3ccccc3)CC2)c1,-25,?,-2%,-104*,-57*,?
Cc1ccc(S(=O)(=O)NCc2csc(C)n2)cc1,-2,-9%,/,-19,0,6%
O=C(NC1CCCCC1)C(c1ccnc2ccccc12)N1CCc2ccccc2C1 (configuration not stated),-8,?,-23%,-25,53,?
Nc1nc(CN2CCCCC2)cs1,0,-4%,1%,15,0,-2%
CCN(CC(=O)Nc1c(F)cccc1F)C(=O)c1cc([N+](=O)[O-])ccc1N1CCCCC1,-10,-24%,1%,-24,-13,-17%
CCCC(CCC)C(=O)Nc1cccc(-c2cn3cccnc3n2)c1,-14,-15%,4%,/,/,?
NNC(=O)c1cc(O)c(O)c(O)c1,5,?,/,-1,1,15µM*
Cc1nn(-c2ccccc2)c2c1C(c1ccc(Cl)cc1)N(c1ccccc1)C(=O)N2 (configuration not stated),-11,-25%,-1%,-5,-14,?
O=C(c1ccc(C(F)(F)F)cc1)N1CCC(=O)N(C(COCc2ccc(C(F)(F)F)cc2)Cc2ccccc2)CC1 (configuration not stated),-9,18µM*,3%,-19,-82*,?
O=C(O)c1ccc(N/N=C/c2c[nH]c3ccccc23)cc1,3,6%,-23%,2,14,1%
COc1ccc(C(=O)Nc2ccc3c(c2)CCCN3C(=O)c2cccs2)c(OC)c1,-4,12µM*,1%,42,7,8.2µM*
COC(=O)c1ccc(C2=NOC(C)(c3nnc(Cc4ccccc4)o3)C2)cc1 (configuration not stated),24,-16%,-1%,-20,35,-17%
